In the supplement of paper PMC11732987, “Enantioselective OTUD7B fragment discovery through chemoproteomics screening and high-throughput optimisation” (Communications Chemistry, 2025):

How the values were obtained:
Experiment in all cases: log2 ratio of Biotin-Ahx-Ub-VS probe labelling (fragment/DMSO); higher = less target engagement (more negative = stronger competition), active = hit call of the paper (q ≤ 0.05, log2 ratio ≤ -1)
Details in all cases: compound concentration: 200 uM; treatment time: 3 h
USP34 = USP34 (UniProt Q70CQ2)
Chain of USP34 (Q70CQ2 whole entry, the tested form may be a part): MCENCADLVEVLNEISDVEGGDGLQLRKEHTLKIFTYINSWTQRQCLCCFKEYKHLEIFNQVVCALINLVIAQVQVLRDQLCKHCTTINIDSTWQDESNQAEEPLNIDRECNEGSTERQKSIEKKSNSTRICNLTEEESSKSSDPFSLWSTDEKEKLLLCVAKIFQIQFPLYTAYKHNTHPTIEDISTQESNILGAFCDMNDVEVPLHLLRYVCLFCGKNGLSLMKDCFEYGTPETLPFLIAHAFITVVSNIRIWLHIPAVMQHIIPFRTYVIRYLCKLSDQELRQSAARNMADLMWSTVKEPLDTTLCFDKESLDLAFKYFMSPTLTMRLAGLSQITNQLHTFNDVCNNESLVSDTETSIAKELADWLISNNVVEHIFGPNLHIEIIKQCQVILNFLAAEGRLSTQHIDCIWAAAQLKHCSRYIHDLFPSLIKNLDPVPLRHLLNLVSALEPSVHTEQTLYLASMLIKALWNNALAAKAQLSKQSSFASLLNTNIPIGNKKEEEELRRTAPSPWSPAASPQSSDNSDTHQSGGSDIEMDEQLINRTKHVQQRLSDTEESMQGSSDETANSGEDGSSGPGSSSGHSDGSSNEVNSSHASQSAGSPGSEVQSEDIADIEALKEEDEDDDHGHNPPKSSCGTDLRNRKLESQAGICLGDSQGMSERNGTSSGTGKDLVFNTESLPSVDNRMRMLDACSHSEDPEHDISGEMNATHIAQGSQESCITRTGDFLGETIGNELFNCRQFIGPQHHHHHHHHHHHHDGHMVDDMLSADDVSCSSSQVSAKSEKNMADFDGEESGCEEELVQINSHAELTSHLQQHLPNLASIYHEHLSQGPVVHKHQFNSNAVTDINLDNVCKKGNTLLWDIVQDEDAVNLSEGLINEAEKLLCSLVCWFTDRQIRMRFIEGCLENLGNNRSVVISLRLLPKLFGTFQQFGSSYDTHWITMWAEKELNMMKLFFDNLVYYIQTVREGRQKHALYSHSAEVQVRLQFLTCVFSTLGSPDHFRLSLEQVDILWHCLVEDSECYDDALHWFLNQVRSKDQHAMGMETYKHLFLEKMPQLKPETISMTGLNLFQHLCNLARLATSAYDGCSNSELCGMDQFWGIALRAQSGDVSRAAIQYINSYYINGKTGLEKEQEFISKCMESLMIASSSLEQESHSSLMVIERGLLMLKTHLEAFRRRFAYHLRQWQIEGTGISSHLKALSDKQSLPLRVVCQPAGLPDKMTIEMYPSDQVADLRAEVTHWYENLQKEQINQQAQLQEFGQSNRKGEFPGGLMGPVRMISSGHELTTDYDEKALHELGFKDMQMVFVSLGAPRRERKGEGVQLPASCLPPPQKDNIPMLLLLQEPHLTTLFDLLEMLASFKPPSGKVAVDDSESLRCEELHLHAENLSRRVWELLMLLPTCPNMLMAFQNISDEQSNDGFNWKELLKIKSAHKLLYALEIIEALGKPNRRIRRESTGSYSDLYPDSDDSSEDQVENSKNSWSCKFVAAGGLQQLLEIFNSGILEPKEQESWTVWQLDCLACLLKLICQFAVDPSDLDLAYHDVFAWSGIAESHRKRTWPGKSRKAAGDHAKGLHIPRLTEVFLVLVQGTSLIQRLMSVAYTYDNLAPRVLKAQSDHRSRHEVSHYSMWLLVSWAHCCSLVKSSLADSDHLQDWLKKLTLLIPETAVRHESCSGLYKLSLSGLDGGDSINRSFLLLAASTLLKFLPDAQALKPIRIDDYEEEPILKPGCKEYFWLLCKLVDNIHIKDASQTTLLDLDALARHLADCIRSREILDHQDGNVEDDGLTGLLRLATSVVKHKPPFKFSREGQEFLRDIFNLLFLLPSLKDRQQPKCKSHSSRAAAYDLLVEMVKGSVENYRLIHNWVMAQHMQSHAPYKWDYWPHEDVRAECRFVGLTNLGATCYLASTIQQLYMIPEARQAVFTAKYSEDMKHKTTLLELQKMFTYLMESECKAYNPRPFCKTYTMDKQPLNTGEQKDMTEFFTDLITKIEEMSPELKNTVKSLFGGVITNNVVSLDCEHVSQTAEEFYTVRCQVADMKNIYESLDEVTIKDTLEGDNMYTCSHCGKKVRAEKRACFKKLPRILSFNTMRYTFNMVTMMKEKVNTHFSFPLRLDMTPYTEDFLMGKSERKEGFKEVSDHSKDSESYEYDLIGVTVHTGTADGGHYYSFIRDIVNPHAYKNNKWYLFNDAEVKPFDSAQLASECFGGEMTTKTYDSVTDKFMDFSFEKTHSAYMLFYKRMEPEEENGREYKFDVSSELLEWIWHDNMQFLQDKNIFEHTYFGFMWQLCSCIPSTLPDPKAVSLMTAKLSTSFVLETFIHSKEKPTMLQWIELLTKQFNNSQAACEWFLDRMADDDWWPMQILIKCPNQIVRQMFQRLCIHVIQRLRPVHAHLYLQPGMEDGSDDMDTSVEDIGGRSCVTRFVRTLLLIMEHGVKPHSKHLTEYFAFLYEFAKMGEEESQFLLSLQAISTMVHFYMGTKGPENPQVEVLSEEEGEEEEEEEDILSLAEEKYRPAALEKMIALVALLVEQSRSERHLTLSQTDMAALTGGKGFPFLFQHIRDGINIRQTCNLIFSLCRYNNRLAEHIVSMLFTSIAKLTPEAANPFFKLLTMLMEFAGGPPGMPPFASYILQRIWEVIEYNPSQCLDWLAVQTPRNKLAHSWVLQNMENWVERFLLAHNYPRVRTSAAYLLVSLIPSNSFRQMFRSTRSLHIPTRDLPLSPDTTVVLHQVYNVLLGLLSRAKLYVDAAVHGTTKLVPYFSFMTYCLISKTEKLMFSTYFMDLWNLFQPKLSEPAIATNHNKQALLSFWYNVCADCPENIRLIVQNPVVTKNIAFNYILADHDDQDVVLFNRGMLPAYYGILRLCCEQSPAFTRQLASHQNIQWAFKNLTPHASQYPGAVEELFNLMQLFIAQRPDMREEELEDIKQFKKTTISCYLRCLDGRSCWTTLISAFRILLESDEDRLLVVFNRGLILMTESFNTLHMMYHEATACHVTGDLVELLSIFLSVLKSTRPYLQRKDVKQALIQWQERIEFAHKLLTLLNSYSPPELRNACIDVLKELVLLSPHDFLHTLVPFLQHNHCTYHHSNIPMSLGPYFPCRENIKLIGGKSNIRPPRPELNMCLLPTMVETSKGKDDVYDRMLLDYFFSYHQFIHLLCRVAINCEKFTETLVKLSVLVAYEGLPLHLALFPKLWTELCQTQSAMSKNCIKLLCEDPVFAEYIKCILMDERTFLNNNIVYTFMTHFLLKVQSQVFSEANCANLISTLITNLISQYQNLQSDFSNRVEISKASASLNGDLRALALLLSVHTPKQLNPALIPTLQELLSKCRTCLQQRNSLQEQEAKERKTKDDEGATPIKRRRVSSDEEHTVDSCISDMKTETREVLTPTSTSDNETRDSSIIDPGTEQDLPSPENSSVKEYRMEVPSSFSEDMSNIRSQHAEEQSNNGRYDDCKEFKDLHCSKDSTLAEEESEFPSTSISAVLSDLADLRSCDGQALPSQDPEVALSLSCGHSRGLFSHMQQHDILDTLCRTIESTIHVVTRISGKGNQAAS
In short: (§1)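 HEK293T lysate (495 µg per sample, in Tris/CHAPS/IGEPAL buffer with protease inhibitors) was treated in triplicate with fragment at 200 µM or with DMSO for 3 h. It was then treated with Biotin-Ahx-Ub-VS (0.5 µM final) for 1 h. Labelled DUBs were NeutrAvidin-enriched, digested with LysC and trypsin, and run by diaPASEF LC-MS/MS. Spectronaut label-free quantities were global-median-normalised. Values are average log2 ratios fragment/DMSO by unpaired t-test, using proteins with ≥2 unique peptides.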

USP36 = target: T1, USP36 (UniProt Q9P275)
T1 sequence (whole entry): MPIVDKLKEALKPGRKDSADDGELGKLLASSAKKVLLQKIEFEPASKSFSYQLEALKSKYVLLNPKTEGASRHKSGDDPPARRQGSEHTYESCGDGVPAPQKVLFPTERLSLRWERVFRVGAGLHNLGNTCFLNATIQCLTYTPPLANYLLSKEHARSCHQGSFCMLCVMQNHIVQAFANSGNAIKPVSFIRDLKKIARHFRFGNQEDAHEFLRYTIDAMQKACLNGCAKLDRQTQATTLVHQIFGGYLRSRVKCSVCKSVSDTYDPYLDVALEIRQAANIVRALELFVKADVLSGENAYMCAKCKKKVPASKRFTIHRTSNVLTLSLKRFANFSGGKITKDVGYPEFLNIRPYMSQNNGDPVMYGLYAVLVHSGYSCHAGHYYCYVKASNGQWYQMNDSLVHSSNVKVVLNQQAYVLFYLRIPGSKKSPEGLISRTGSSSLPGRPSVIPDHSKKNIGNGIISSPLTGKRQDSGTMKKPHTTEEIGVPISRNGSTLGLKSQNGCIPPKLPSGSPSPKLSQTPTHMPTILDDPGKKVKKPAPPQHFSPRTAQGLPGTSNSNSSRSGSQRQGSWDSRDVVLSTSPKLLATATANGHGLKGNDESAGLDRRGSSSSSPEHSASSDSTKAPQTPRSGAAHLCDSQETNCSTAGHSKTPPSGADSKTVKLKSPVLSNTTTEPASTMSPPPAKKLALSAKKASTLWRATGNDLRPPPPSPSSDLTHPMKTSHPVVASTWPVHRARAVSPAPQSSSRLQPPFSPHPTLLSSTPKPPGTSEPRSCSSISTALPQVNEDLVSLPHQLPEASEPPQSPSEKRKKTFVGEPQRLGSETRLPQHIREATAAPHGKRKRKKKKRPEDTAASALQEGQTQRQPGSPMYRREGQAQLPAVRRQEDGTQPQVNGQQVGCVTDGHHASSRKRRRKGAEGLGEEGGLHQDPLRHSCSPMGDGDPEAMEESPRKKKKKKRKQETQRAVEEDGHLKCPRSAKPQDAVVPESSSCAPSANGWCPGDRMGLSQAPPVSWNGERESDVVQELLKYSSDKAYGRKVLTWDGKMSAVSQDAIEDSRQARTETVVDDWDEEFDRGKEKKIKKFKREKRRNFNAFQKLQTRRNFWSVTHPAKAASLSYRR
In short: as §1

USP38 = target: T2, USP38 (UniProt Q8NB14)
T2 sequence (whole entry): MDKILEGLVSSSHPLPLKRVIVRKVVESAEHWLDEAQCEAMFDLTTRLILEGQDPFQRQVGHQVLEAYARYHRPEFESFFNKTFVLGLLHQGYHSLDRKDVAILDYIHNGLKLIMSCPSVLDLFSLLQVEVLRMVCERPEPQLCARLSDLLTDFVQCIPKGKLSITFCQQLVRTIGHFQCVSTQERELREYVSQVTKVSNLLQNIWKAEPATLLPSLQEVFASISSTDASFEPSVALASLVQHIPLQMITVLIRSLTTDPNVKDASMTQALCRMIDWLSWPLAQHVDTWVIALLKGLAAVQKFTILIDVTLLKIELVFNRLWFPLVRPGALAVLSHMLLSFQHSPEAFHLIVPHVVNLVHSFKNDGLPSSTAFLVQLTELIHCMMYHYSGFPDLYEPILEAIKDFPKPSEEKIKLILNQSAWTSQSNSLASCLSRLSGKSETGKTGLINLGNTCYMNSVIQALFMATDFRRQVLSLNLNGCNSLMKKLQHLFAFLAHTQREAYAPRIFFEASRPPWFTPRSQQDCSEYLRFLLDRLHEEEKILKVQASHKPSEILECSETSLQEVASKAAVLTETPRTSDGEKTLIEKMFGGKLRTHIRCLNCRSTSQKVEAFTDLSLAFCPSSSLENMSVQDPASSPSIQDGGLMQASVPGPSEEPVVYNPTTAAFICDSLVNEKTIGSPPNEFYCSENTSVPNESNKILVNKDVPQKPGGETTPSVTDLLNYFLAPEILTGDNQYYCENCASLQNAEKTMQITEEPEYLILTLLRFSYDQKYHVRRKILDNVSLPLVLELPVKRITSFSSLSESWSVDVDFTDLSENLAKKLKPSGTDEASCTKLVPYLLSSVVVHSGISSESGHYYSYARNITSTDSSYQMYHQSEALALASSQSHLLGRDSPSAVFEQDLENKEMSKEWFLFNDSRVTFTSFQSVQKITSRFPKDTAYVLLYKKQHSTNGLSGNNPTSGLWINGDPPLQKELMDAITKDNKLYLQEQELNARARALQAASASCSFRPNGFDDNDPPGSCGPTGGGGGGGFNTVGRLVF
In short: as §1

USP39 = target: T3, USP39 (UniProt Q53GS9)
T3 sequence (whole entry): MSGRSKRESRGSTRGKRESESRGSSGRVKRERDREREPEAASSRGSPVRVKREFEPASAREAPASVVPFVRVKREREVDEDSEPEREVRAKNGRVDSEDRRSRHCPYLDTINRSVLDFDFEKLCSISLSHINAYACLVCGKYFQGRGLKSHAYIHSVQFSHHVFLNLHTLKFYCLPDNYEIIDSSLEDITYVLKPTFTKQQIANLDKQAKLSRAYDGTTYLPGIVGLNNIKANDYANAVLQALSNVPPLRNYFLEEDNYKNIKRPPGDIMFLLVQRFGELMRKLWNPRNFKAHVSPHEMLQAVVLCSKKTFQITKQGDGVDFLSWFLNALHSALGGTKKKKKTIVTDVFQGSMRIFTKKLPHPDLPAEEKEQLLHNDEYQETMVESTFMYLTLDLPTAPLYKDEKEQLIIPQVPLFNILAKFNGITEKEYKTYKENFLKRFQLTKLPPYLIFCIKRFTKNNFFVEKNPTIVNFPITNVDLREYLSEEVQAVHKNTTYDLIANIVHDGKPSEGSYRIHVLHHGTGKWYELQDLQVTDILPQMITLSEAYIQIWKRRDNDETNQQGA
In short: as §1

USP4 = target: T4, USP4 (UniProt Q13107)
T4 sequence (whole entry): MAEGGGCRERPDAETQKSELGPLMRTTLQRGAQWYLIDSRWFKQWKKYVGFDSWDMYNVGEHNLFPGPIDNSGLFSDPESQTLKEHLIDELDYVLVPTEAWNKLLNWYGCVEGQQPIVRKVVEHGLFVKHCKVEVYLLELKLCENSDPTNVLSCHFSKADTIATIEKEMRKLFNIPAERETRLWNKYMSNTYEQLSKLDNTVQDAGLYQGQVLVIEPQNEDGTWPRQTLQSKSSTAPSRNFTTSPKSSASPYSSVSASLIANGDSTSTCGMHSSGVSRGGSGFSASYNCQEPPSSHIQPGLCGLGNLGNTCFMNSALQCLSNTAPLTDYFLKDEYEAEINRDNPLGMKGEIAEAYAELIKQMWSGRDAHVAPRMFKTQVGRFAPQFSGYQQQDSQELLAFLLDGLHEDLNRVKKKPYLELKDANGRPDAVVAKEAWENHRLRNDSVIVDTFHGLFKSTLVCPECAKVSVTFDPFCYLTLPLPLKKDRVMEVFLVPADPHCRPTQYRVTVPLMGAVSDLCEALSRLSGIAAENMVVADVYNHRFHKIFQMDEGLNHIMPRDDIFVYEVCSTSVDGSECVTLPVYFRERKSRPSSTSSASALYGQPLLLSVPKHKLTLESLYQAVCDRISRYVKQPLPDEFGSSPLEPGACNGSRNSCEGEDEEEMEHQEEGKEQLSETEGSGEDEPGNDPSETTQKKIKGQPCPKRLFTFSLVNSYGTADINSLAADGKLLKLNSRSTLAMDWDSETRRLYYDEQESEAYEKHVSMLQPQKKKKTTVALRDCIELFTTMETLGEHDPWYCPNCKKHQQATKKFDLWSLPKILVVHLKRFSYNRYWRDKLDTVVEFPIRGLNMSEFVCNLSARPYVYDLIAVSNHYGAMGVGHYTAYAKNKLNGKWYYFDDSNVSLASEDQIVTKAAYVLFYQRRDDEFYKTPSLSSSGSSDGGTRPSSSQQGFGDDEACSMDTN
In short: as §1

Measured: log2 ratio of Biotin-Ahx-Ub-VS probe labelling

Cc1cccc(C(CNC(=O)CCl)N2CCOCC2)c1.Cl (stereo not given)
inactive: USP34 -0.0673 | USP36 0.0549 | USP38 -0.0229 | USP39 -0.116 | USP4 -0.165
